Data: PubChem BioAssay (NCATS)
Inconclusive results are not listed. The list shows a part of the results. A call without a number means that no potency is given here. Activity calls are given as the source filed them. Unless noted, calls come from the whole dose curve; as a rule, active = well fitted curve in the direction sought with a large enough effect; inconclusive = small, poorly fitted or top-dose-only effect, or another doubt; inactive = no such curve, though single readings can be large; an effect the other way counts as inactive or inconclusive.

Assays:
[1] = biological target: DNA polymerase eta (Homo sapiens) (UniProt Q9Y253); experiment: qHTS for Inhibitors of Polymerase Eta: Confirmatory Assay for Cherry-picked Compounds (AID 720502); conditions: Pol eta primer extension, TAMRA/BHQ fluorescence, 10 min; note: potency is the fitted concentration of half-maximal effect
Procedure, shortened: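 Readout: TAMRA dequenching, ex 525/em 598 nm, read at 0 and 10 min. Enzyme: 10 nM human Pol eta, preincubated with compound 15 min RT. Substrate: 50 nM final annealed primer/reporter/template duplex.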

[2] = biological target: DNA dC->dU-editing enzyme APOBEC-3G (Homo sapiens) (UniProt Q9HC16); experiment: qHTS for inhibitors of Vif-A3G interactions: Validation (AID 588379); conditions: Vif-A3G protein interaction assay; series mostly up to 46.1 µM
Procedure, shortened: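 HeLa cells stably expressing Vif and A3G-eYFP, 700 cells/well, incubated overnight at 37 deg C, then exposed to compound overnight at 37 deg C. Inhibition of Vif-mediated degradation read as increased yellow fluorescence (Ex 488/Em 500-530) by laser-scanning cytometry.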

[3] = biological target: Tyrosyl-DNA phosphodiesterase 1 (Homo sapiens) (UniProt Q9NUW8); experiment: Confirmation Assay for Inhibitors of Tyrosyl-DNA Phosphodiesterase (TDP1) (AID 489007); conditions: recombinant human TDP1 enzymatic activity, dose-response; note: potency is the fitted concentration of half-maximal effect; nearly all actives have a fitted effect of over 40% in size
Procedure, shortened: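 Tdp1 1 nM + cpd, 15 min RT; add biotin/phosphotyrosine-FITC oligo 15 nM, 5 min RT; add AS donor/acceptor beads 10 ug/ml, 10 min RT; read AlphaScreen. No-enzyme wells = max signal.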

[4] = biological target: Guanine nucleotide-binding protein G(i) subunit alpha-1 (Homo sapiens) (UniProt P63096); experiment: qHTS Assay for Inhibitors of RGS12 GoLoco Motif Activity (Green Fluorophore) (AID 879); conditions: Galphai1/FITC-RGS12 GoLoco peptide, fluorescence polarization; series mostly up to 57.1 µM;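 note: negative values mean loss of peptide binding seen as reduced polarization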
Procedure, shortened: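 Fluorescence polarization assay: 50 nM Gαi1 with 10 nM FITC-labeled RGS12 GoLoco peptide in 10 mM Tris pH 7.5, 150 mM NaCl, 0.1 mM GDP, 0.05% NP40, 10 min at room temperature with compound.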

[5] = qHTS Assay for Identification of Small Molecule Agonists for Thrombopoietin (TPO) Signaling Pathway (AID 917); conditions: TPO signaling pathway reporter cells, agonist qHTS, stimulated with TPO at its EC50; series mostly up to 38.5 µM
Procedure, shortened: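 Reporter: GpIIb promoter–luciferase in murine Ba/F3 expressing human TPO receptor. Pre-starved of IL-3 overnight; compounds with 26 pM TPO, 24 hrs, 37 C/5% CO2; luminescence read.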

[6] = biological target: Muscarinic acetylcholine receptor M1 (Rattus norvegicus) (UniProt P08482); experiment: qHTS Assay for Antagonists of Acetylcholine Muscarinic M1 Receptor: Measurement of IP-One Response (AID 944); conditions: CHO-M1 cells, IP-One HTRF, antagonist mode; series mostly up to 46.1 µM; note: nearly all actives have a fitted effect of over 75% in size
Procedure, shortened: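 M1-CHO (rat), 2000 cells/well, overnight recovery; cpd 10 min; carbachol EC80 (200 nM), 30 min, HEPES buffer + 50 mM LiCl pH 7.4; IP-One HTRF, Ex 337, Em 620/665 nm.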

[7] = biological target: Pyruvate kinase (Leishmania mexicana) (UniProt Q27686); experiment: qHTS Validation Assay for Inhibitors of Leishmania Mexicana Pyruvate Kinase (AID 945); conditions: purified L. mexicana pyruvate kinase, enzyme activity, E451W mutant enzyme; series mostly up to 57.5 µM
Procedure, shortened: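 Luminescent ATP detection (PKLight) after a 1 h room-temperature reaction of 0.2 nM LmPYK E451W mutant with 0.5 mM PEP and 0.1 mM ADP at pH 7.2. Activity is normalized to DMSO-only control wells.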

[8] = biological target: Pyruvate kinase PKM (Homo sapiens) (UniProt P14618); experiment: qHTS Assay for Activators of Human Muscle Pyruvate Kinase (AID 954; active = well fitted curve in the direction sought with a large enough effect, not every such curve was filed as active); conditions: purified human muscle pyruvate kinase, luciferase-coupled luminescence, 1 h; series mostly up to 57.5 µM
Procedure, shortened: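 Enzyme was run at intermediate activity so both inhibitors and activators could be detected. ATP formed from ADP and PEP by 0.1 nM human PKM2 during a 1 h room-temperature incubation was quantified by coupled luciferase luminescence.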

[9] = biological target: Alpha-galactosidase A (Homo sapiens) (UniProt P06280); experiment: Counterscreen for Glucocerebrosidase Inhibitors: qHTS Assay for Human alpha-Galactosidase at pH 4.5 (AID 992); conditions: purified enzyme, fluorogenic substrate; series mostly up to 76.9 µM
Procedure, shortened: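 Read-out is 4-methylumbelliferone fluorescence (365 nm excitation, 440 nm emission) after a pH 10 NaOH/glycine stop. Reactions held 2 nM enzyme and 80 uM substrate at pH 4.5 for 20 min at room temperature.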

[10] = biological target: alpha-glucosidase (Oryza sativa, rice) (UniProt Q653V4); experiment: Counterscreen for Glucocerebrosidase Inhibitors: qHTS Assay for Rice alpha-Glucosidase at pH 5.0 (AID 997); conditions: rice alpha-glucosidase enzyme activity; series mostly up to 76.9 µM
Procedure, shortened: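 Rice alpha-glucosidase (4 nM final) with 400 uM 4-methylumbelliferyl-alpha-D-glucopyranoside in citrate buffer pH 5.0, 20 min at room temperature, stopped at pH 10; fluorescence 365/440 nm, compounds 0.7 nM–77 uM, AC50 from Hill fits.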

[11] = Cytometric Cell-Based qHTS for Inhibitors of the mTORC1 Signaling Pathway in MEF (Tsc2-/-, p53-/-) Cells (AID 2660); conditions: mTORC1 pathway cytometry; series mostly up to 38.3 µM;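 note: percent of cells above a phospho-rpS6 to PI ratio cutoff in each well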
Procedure, shortened: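 Percent of cells positive for normalized phospho-S6 staining is reported, with the cutoff set from rapamycin (7.5 nM) versus DMSO wells. Tsc2-/-, p53-/- MEFs received compound for 24 hrs.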

[12] = High Content Imaging Cell-Based qHTS for Inhibitors of the mTORC1 Signaling Pathway in MEF (Tsc2-/-, p53-/-) Cells (AID 2666); conditions: at 38.3 µM (top of the series);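 note: percent of cells scored positive for phospho-rpS6 Ser235/236 immunostaining by imaging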
Procedure, shortened: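 Read-out: % positive cells per well, with thresholds from highest- and lowest-signal wells, based on phospho-rpS6 (Ser235/236) intensity normalized to Hoechst nuclear stain. Cells: Tsc2-/-, p53-/- MEFs carrying empty vector; compound 24 hrs, 37 degree Celsius.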

[13] = High Content Imaging Cell-Based qHTS for Inhibitors of the mTORC1 Signaling Pathway in MEF Cells (AID 2667); conditions: series mostly up to 38.3 µM;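 note: Tsc2-/- p53-/- MEFs stably re-expressing wild-type Tsc2 exposed 24 h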
Procedure, shortened: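 MEF (Tsc2-/-, p53-/-, WT Tsc2 re-expressed); cpd 24 h, 37 °C; PFA fix; Alexa-488 anti-p-rpS6 Ser235/236, PI, Hoechst; IN Cell imaging; Hoechst/Alexa-488 intensity ratio; % active cells, thresholds set from rapamycin and DMSO wells.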

[14] = Cytometry Cell-Based qHTS for Inhibitors of the mTORC1 Signaling Pathway in MEF cells (AID 2668); conditions: mTORC1 pathway readout; series mostly up to 38.3 µM;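 note: Tsc2-/- p53-/- mouse embryonic fibroblasts stably re-expressing wild-type Tsc2; percent cells positive for phospho-rpS6 Ser235/236 relative to propidium iodide stain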
Procedure, shortened: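 Phospho-rpS6 (Ser235/236) immunofluorescence over PI signal, scored as % positive cells using thresholds from 7.5 nM rapamycin and DMSO wells, after 24 h compound exposure of WT-Tsc2-rescued Tsc2-/-, p53-/- MEFs. PI cell count recorded for viability.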

[15] = biological target: Ubiquitin carboxyl-terminal hydrolase 2 (Homo sapiens) (UniProt O75604); experiment: qHTS Validation Assay for Inhibitors of Ubiquitin-specific Protease USP2a Using CHOP2 as the Reporter (AID 463106); conditions: USP2a cleavage of CHOP2 reporter, enzymatic; series mostly up to 38.3 µM
Procedure, shortened: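 USP2 core (10nM final) was preincubated with compound for 30min at RT in 20mM Tris-HCl pH 8.0, 2mM CaCl2, 2mM beta-mercaptoethanol, 0.05% CHAPS. Ub-CHOP2 and reporter substrate (25nM each) were added, and fluorescence (Ex 485/Em 531nm) was read after 60min.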

[16] = biological target: DNA polymerase III PolC-type (Bacillus subtilis (strain 168)) (UniProt P13267); experiment: qHTS Validation Assay for the Inhibitors of DNA Replication in Gram-Positive Bacteria (AID 485295); conditions: Gram-positive bacterial DNA replication assay; series mostly up to 57.1 µM;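 note: reconstituted holoenzyme with PolC plus beta clamp SSB and primase; PicoGreen fluorescence of double-stranded DNA made on primed circular M13 template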
Procedure, shortened: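 Double-stranded DNA product detected by PicoGreen fluorescence after EDTA quench. Compound incubated with B. subtilis holoenzyme (PolC, beta subunit, SSB, primase) before substrate addition; primed replication of M13Gori with dNTPs and NTPs at room temperature; DMSO defines 0% inhibition.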

[17] = biological target: DNA polymerase iota (Homo sapiens) (UniProt Q9UNA4); experiment: qHTS for Inhibitors of Polymerase Iota: Confirmatory Assay for Cherry-picked Compounds (AID 720496); conditions: Pol iota primer extension, TAMRA/BHQ fluorescence; note: potency is the fitted concentration of half-maximal effect
Procedure, shortened: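 Read-out is TAMRA fluorescence (525 nm excitation, 598 nm emission) at 0 and 10 min. It reflects strand displacement from a BHQ-2-quenched template by 10 nM Pol iota, with 50 nM final substrate after 15 min compound preincubation.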

[18] = S16 Schwann cell PMP22 intronic element firefly luciferase assay (AID 624032); conditions: S16 rat Schwann cells, PMP22 element FLuc, 24 h; series mostly up to 57.5 µM; note: nearly all actives have a fitted effect of over 30% in size
Procedure, shortened: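 Rat S16 Schwann cells stably carrying a PMP22 intronic element-driven Fluc reporter were seeded overnight, then exposed to compounds for 24 h at 37 °C. Luminescence was normalized to PTC124 (positive control) and DMSO (0% activity).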

[19] = qHTS Assay for Inhibitors of Fructose-1,6-bisphosphate Aldolase from Giardia Lamblia: Coupling assay counterscreen confirmation (AID 2795); conditions: GAPDH coupling enzyme counterscreen, biochemical; series mostly up to 57.5 µM; note: nearly all actives have a fitted effect of over 55% in size
Procedure, shortened: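 Coupling enzymes were first exposed to test compounds (final up to 57.5 uM) for 10 min at room temperature. A substrate plus coupling-system plus AmpLite Red mixture was then added, and after 20 more minutes fluorescence was measured at 525/598 nm.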

[20] = S16 Schwann cell viability assay (CellTiter-Glo assay) (AID 624031); conditions: S16 rat Schwann cells viability, 24 h; series mostly up to 57.5 µM;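 note: cellular ATP luminescence as a viability measure; nearly all actives have a fitted effect of over 70% in size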
Procedure, shortened: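 Untransfected S16 rat Schwann cells; compound 24 h, 37 °C/5% CO2; CellTiter-Glo ATP luminescence. % activity vs no-cell wells and DMSO controls (0%); concentration-effect curves classed by r2, response magnitude, activity.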

Chain of DNA dC->dU-editing enzyme APOBEC-3G (Homo sapiens) (Q9HC16 whole entry, looked up): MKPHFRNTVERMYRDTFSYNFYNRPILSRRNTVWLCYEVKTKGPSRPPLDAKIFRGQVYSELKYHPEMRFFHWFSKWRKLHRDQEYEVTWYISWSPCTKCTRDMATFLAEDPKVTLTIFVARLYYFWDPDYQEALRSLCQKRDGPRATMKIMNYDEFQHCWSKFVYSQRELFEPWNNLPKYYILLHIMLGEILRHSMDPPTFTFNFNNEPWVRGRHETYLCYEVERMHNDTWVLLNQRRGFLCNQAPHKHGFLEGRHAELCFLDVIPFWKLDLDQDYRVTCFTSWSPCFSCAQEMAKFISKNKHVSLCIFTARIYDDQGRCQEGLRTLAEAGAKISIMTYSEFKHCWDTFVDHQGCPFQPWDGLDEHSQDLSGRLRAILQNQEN
Chain of DNA polymerase eta (Homo sapiens) (Q9Y253 whole entry, looked up): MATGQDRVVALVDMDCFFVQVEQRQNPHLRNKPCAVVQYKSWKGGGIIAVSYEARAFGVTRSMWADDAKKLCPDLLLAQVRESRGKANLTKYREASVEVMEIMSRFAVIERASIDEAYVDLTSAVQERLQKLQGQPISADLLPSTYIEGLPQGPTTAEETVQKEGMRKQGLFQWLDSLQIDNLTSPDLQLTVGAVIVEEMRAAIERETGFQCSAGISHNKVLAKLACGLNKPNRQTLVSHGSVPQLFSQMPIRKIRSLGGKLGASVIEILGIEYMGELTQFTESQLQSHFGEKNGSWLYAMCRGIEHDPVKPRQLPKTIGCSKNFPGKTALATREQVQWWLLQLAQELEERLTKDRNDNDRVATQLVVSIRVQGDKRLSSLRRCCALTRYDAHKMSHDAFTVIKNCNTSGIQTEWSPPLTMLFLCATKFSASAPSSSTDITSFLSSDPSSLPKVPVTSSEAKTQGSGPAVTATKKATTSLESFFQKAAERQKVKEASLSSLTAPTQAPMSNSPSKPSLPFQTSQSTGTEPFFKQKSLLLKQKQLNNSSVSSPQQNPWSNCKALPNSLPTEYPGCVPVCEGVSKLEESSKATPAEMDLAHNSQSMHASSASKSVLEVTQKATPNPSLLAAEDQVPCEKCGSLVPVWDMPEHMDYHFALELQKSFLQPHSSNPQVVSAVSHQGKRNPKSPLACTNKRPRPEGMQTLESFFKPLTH
Chain of Tyrosyl-DNA phosphodiesterase 1 (Homo sapiens) (Q9NUW8 whole entry, looked up): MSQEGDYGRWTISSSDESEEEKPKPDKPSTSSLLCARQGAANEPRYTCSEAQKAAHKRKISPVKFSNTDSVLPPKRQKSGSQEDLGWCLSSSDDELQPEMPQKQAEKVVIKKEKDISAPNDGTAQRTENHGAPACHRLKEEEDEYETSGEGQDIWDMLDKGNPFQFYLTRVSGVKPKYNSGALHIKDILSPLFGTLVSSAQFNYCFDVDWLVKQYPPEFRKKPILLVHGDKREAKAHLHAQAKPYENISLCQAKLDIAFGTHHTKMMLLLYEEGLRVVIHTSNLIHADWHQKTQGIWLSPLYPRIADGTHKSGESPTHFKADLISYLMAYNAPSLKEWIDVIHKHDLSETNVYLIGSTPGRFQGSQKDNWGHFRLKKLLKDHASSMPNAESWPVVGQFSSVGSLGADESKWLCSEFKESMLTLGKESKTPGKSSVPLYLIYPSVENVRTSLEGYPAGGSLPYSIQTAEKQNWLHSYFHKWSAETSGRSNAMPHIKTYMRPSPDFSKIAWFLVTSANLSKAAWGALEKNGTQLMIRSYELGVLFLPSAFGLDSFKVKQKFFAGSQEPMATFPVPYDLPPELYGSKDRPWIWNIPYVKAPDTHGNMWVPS
Chain of Pyruvate kinase PKM (Homo sapiens) (P14618 whole entry, looked up): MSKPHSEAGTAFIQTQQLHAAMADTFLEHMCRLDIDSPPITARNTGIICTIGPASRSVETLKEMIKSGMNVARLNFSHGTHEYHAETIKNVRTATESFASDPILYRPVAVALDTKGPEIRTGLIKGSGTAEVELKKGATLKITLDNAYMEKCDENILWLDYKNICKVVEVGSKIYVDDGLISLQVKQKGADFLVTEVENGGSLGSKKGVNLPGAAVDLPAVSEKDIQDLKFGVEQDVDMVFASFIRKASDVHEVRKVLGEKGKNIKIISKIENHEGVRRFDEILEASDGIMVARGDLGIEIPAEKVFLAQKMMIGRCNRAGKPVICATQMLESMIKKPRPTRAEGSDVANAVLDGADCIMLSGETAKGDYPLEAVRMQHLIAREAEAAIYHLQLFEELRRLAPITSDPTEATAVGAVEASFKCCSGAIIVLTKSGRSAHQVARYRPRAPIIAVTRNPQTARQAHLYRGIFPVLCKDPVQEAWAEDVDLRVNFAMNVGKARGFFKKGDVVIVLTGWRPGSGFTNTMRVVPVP
Chain of DNA polymerase iota (Homo sapiens) (Q9UNA4 whole entry, looked up): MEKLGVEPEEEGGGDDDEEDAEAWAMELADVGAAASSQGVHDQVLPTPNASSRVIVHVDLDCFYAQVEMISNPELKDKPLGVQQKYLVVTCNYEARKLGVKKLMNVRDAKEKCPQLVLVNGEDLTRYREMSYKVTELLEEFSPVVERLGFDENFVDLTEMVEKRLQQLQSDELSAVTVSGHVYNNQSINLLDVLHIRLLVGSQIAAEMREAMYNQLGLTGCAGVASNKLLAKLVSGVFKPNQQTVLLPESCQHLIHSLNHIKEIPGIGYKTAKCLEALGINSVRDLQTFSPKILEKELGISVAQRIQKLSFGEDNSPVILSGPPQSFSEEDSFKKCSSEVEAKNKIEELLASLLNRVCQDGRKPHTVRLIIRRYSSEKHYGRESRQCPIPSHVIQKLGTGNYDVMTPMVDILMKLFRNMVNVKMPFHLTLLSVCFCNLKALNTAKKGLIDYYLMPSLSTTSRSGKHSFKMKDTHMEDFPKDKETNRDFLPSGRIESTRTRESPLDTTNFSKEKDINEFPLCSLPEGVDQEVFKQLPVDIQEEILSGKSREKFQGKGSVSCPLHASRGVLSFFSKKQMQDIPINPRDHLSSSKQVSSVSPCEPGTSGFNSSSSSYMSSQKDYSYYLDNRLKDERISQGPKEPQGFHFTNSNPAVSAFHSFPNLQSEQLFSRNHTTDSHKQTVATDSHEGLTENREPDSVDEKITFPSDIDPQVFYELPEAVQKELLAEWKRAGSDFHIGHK
Chain of Guanine nucleotide-binding protein G(i) subunit alpha-1 (Homo sapiens) (P63096 whole entry, looked up): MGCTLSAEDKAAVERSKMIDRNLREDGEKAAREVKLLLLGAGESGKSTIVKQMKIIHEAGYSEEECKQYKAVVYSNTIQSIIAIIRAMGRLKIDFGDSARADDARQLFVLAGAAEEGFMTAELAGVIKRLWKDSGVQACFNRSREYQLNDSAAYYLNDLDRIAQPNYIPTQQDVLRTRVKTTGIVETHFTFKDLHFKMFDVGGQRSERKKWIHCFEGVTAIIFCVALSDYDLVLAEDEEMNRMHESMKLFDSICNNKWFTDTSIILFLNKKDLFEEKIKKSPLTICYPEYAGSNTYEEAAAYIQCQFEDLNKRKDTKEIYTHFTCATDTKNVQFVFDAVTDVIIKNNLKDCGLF
Chain of Alpha-galactosidase A (Homo sapiens) (P06280 whole entry, looked up): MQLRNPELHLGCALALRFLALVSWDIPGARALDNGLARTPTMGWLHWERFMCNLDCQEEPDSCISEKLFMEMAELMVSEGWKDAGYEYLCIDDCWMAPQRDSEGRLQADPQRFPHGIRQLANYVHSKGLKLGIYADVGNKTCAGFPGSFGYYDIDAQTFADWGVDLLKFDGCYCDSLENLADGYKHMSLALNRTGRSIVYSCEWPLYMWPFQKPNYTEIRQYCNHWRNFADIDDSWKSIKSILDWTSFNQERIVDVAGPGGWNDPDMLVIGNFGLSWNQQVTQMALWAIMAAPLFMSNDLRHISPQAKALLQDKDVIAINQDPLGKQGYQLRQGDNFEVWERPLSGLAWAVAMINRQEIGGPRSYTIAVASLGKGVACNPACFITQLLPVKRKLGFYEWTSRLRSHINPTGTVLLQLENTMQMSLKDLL
Chain of Pyruvate kinase (Leishmania mexicana) (Q27686 2-499 E452W): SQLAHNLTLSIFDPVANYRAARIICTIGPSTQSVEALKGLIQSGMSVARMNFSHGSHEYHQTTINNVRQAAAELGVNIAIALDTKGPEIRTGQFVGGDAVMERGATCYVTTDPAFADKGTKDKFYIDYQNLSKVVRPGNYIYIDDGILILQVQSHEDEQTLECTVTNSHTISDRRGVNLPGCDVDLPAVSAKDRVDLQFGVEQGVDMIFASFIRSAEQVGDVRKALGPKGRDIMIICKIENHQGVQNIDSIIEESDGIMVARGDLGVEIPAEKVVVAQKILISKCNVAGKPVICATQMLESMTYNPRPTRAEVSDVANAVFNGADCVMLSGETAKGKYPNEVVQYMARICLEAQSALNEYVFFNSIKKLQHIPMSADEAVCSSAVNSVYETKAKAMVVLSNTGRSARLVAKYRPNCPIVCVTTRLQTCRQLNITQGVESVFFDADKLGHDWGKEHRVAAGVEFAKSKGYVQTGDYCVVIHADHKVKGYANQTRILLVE
Chain of Muscarinic acetylcholine receptor M1 (Rattus norvegicus) (P08482 whole entry, looked up): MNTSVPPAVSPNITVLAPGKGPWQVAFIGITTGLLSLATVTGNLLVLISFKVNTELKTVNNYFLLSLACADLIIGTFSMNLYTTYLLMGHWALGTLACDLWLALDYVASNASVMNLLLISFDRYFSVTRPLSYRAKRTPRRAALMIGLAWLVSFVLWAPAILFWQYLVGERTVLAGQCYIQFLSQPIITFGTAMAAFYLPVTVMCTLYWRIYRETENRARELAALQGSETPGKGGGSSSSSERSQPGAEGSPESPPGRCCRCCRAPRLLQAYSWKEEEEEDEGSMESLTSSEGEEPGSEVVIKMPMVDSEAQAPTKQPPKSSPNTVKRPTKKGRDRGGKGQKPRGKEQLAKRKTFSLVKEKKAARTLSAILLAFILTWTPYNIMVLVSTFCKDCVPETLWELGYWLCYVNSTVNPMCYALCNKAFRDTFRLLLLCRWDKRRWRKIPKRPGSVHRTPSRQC

For `C=CCn1c(=S)[nH]c2scc(-c3ccco3)c2c1=O`, the Potency [1] was 26.9 µM (active).
For `C=CC(C)(O)CCCC(C)CCCC(C)CCCC(C)C` (stereo not given), the outcome [2] was “inactive”.
In the case of `Oc1cc2c(cc1O)[C@H]1c3ccc(O)c(O)c3OC[C@@]1(O)C2`, the outcome [2] was “inactive”.
For `Cc1c(C(=O)O)c(O)cc2c1C(=O)c1c(O)c([C@H]3O[C@H](CO)[C@@H](O)[C@H](O)[C@H]3O)c(O)c(O)c1C2=O`, the outcome [2] was “inactive”.
For `Cc1cc(C)c2nc(-c3ccco3)cc(C(=O)O)c2c1`, the Potency [3] was 15.8 µM (active).
With `CC[C@@H](CO)Nc1nc(NCc2ccccc2)c2ncn(C(C)C)c2n1` the outcome [4] was “inactive”, the outcome [5] was “inactive” and the Potency [6] was “inactive”. For the same molecule, the outcome [7] was “inactive”, the outcome [8] was “inactive” and the outcome [9] was “inactive”. For the same molecule, the Potency [10] was “inactive”, the outcome [11] was “inactive” and the outcome [12] was “inactive”. The outcome [13] was “inactive”, the outcome [14] was “inactive” and the outcome [15] was “inactive”. The outcome [16] was “inactive”.
With `N#Cc1ccccc1CN1C(=O)S/C(=C/c2cccn2-c2cccc(C(=O)O)c2)C1=O` the Potency [17] was 67 µM (active) and the Potency [1] was 60.1 µM (active).
With `O=C(NCc1ccccn1)c1ccc2nc(-c3ccco3)c(-c3ccco3)nc2c1` the Potency [3] was 10 µM (active).
In the case of `COc1cc([C@H](Cc2ccccc2)NC(C)=O)oc(=O)c1`, the Potency [17] was 37.7 µM (active) and the Potency [1] was 23.9 µM (active).
In the case of `NS(=O)(=O)c1cc2c(cc1Cl)N[C@H](Cc1ccccc1)NS2(=O)=O`, the Potency [18] was “inactive”.
With `Cc1cc(C)n(-c2ccc(Cl)c(C(=O)O)n2)n1` the outcome [19] was “inactive”.
With `CC(C)(C)NC[C@@H](O)c1ccc(O)c(CO)n1` the Potency [20] was “inactive”.
In the case of `CN1CCN(CCCCOc2ccccc2-c2ccccc2)CC1`, the outcome [19] was “inactive”.
In the case of `CN(C)[C@H]1C(=O)C(C(=O)NCN2CCCC2)=C(O)[C@]2(O)C(=O)C3=C(O)c4c(O)cccc4[C@](C)(O)[C@H]3C[C@H]12`, the Potency [3] was 0.0794 µM (active), the Potency [20] was “inactive” and the Potency [18] was “inactive”.
With `C=CCc1cc(C)ccc1OCCCn1ccnc1` the outcome [19] was “inactive”.
In the case of `O=C(CN1C(=O)COc2ccccc21)Nc1ccc(F)cc1`, the outcome [19] was “inactive”.
In the case of `Cc1cn([C@H]2C[C@H](N=[N+]=[N-])[C@H](CO)O2)c(=O)[nH]c1=O`, the outcome [4] was “inactive”, the outcome [5] was “inactive” and the outcome [8] was “inactive”. For the same molecule, the outcome [9] was “inactive”, the Potency [10] was “inactive” and the Potency [20] was “inactive”. For the same molecule, the Potency [18] was “inactive”.
For `O=C(O)[C@@H](S)[C@H](S)C(=O)O`, the Potency [20] was “inactive”.
